Bioassay records (PubChem BioAssay)
Rows were chosen to be rich in hits. Some 6.7% of all compounds tested hit in one or more screens of this group.
T cruzi growth-1 – blocks T. cruzi growth in NIH3T3 culture. inhibition, % at 8.34 µM. T. cruzi beta-gal in NIH3T3, GalScreen luminescence, 90 h. 77,000 tested, 5.9% active;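 active = mean inhibition above about 93%, with at least 55% of replicates each passing it, limit read from the data, passing the limit was not always enough; inconclusive = only one of those two conditions holds; inactive = neither condition holds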
C diff HTS – C. difficile growth inhibition; Clostridium difficile clinical isolate growth, OD600, 24 h; active compounds read low; growth activity, negative = inhibition, % at 16 µg/mL (by protocol); 86,000 tested, 0.25% active;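 active = mean growth activity at or below -80% and every replicate also at or below -80%; inconclusive = mean at or below -80% but some replicate above -80%; inactive = mean growth activity above -80%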
Pf Dd2 growth – P. falciparum Dd2 growth inhibition | activity change, % at 10 µM | SYBR Green, 72 h; active compounds read low | 94,000 tested, 2.3% active; in the data active = activity change below about -80%; inconclusive = no clear call, values can overlap the other calls
T cruzi growth-2 – Trypanosoma cruzi proliferation inhibition; T. cruzi beta-gal in NIH3T3, GalScreen luminescence, 90 h; 5,600 tested, 72% active; shares compounds with T cruzi growth-1; inhibition, % at 8.35 µM;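 active = mean replicate inhibition above about 95% and at least 55% of replicates individually reaching it, limit read from the data; inconclusive = only one of the two criteria is met; inactive = neither criterion is met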
T cruzi growth-3 – Trypanosoma cruzi proliferation inhibition; shares compounds with T cruzi growth-1; inhibition, % at 2.09 µM; T. cruzi beta-gal in NIH3T3, GalScreen luminescence, 90 h; AID 651740; 5,600 tested, 21% active;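 active = mean inhibition above about 95%, with at least 55% of replicates also reaching it, limit read from the data; inconclusive = meets just one of the two conditions; inactive = meets neither condition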
3T3 cytotox – cytotoxicity in mouse NIH/3T3 fibroblasts. cytotoxicity (signal decrease), % at 8.35 µM. 5,600 tested, 14% active. shares compounds with T cruzi growth-1. NIH/3T3 viability, CellTiter-Glo ATP luminescence, 90 h. AID 651742;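 active = mean signal decrease across replicates above about 35% based on untreated-well scatter, with enough replicates individually passing, limit read from the data; inconclusive = no rule stated though some were filed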
NIH3T3 tox 2 – cytotoxicity in mouse NIH/3T3 fibroblasts; shares compounds with T cruzi growth-1; inhibition, % at 24.9 µM; 5,600 tested, 56% active; NIH/3T3 viability, CellTiter-Glo ATP luminescence, 90 h;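 active = mean loss of cell viability signal at or above a set limit, and enough replicates individually reaching it; inconclusive = meets only the mean limit or only the replicate share; inactive = meets neither condition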
A number is an active result; - = inactive; ? = inconclusive; . = not tested or not shown.

SMILES	T cruzi growth-1	C diff HTS	Pf Dd2 growth	T cruzi growth-2	T cruzi growth-3	3T3 cytotox	NIH3T3 tox 2
COCC(=O)N1[C@H](CO)[C@H]2c3ccccc3N(C(=O)NC(C)C)C[C@H]21	-	-	-	.	.	.	.
C[C@@H]1CN([C@@H](C)CO)C(=O)c2cc(NC(=O)CCCCCC(=O)Nc3ccccc3N)ccc2O[C@H]1CN(C)Cc1ccccc1	.	-	-	.	.	.	.
C[C@H]1CN([C@@H](C)CO)C(=O)c2cc(NC(=O)Nc3ccc(F)cc3)ccc2O[C@@H]1CN(C)C(=O)Nc1cccc2ccccc12	.	-	-	.	.	.	.
C[C@H]1CCCCO[C@H](CN(C)Cc2ccc(C(=O)O)cc2)[C@@H](C)CN([C@@H](C)CO)C(=O)c2cc(NC(=O)Nc3cccc4ccccc34)ccc2O1	-	-	-	.	.	.	.
N#C[C@H]1[C@H](c2ccc(C3=CCCCC3)cc2)[C@@H](CO)N1S(=O)(=O)c1ccccc1	-	-	-	.	.	.	.
O=S(=O)(c1ccccc1F)N1C[C@@H]2N[C@H](C1)C2c1ccc(/C=C/c2ccccc2)cc1 (some centres undefined)	.	-	-	.	.	.	.
C[C@@H]1CCCCO[C@H](CN(C)Cc2ccc(C(=O)O)cc2)[C@H](C)CN([C@H](C)CO)C(=O)c2cc(NC(=O)C3CCCCC3)ccc2O1	-	-	-	.	.	.	.
C[C@H]1CCCCO[C@@H](CN(C)CC2CCCCC2)[C@@H](C)CN([C@@H](C)CO)C(=O)c2cc(NC(=O)NC3CCCCC3)ccc2O1	-	.	-	.	.	.	.
COc1ccc(S(=O)(=O)N2CC[C@@H]3[C@H](CO)Nc4ccc(-c5ccc(C#N)cc5)cc4[C@@H]32)cc1	109.4	-	-	100.9	103.1	42.3	49.4
C[C@@H]1CCCCO[C@@H](CN(C)Cc2ccc(C(F)(F)F)cc2)[C@H](C)CN([C@H](C)CO)C(=O)c2cc(NS(=O)(=O)c3ccc(Cl)cc3)ccc2O1	-	-	-	.	.	.	.
C[C@@H]1CN([C@@H](C)CO)C(=O)c2cc(/C=C/c3ccccc3)cnc2O[C@H]1CN(C)Cc1ccc2c(c1)OCO2	111	-	-	101	108	58	102
C[C@@H]1CCCCO[C@@H](CN(C)S(=O)(=O)c2ccccc2)[C@H](C)CN([C@H](C)CO)C(=O)c2cc(NC(=O)Nc3ccc(F)cc3)ccc2O1	99	-	-	108	-	-	-
C[C@H]1CN([C@@H](C)CO)S(=O)(=O)c2ccc(-c3ccccc3F)cc2O[C@@H]1CN(C)Cc1cncnc1	-	-	-	.	.	.	.
C[C@@H]1CN([C@@H](C)CO)C(=O)c2cc(NS(=O)(=O)c3ccc(F)cc3)ccc2O[C@@H](C)CCCCO[C@@H]1CN(C)S(=O)(=O)c1cccs1	97	-	.	108	-	-	-
COc1ccccc1-c1ccc([C@H]2[C@@H](C#N)N(C(=O)C3CC3)[C@H]2CO)cc1	98.9	-	-	-	-	-	-
COc1ccc(C#Cc2ccc3c(c2)[C@@H]2[C@@H](CCN2C(=O)C2CCC2)[C@@H](CO)N3)cc1	.	-	-	.	.	.	.
C[C@@H]1CN([C@@H](C)CO)C(=O)c2cc(NC(=O)C3CCCCC3)ccc2O[C@H]1CN(C)S(=O)(=O)c1ccc(Cl)cc1	-	-	-	.	.	.	.
COc1ccc(C#Cc2ccc3c(c2)[C@H]2[C@H](CCN2S(=O)(=O)c2ccccc2C)[C@H](CO)N3)cc1	-	-	-	.	.	.	.
CCS(=O)(=O)N1CCCCN2[C@H](CO)[C@@H](c3ccc(C#Cc4ccccc4OC)cc3)[C@H]2C1	122	-	-	101	-	45	85
C[C@@H]1CCCCO[C@@H](CN(C)C(=O)Nc2ccc(C(F)(F)F)cc2)[C@H](C)CN([C@H](C)CO)C(=O)c2cc(NC(=O)Cc3ccccc3)ccc2O1	?	-	-	105.7	104.1	-	-
C[C@@H]1CN([C@H](C)CO)C(=O)c2cc(NC(=O)C3CCCCC3)ccc2O[C@@H](C)CCCCO[C@@H]1CN(C)S(=O)(=O)c1ccc(Cl)cc1	101.6	-	-85.6	104.2	-	-	-
O=C(Nc1ccc(F)cc1)N1CCCCN2[C@H](CO)[C@H](c3ccc(-c4ccccc4F)cc3)[C@@H]2C1	114.8	-	-	108.3	-	-	51.9
C[C@@H]1CN([C@@H](C)CO)S(=O)(=O)c2ccc(-c3cncnc3)cc2O[C@@H]1CN(C)Cc1ccc(Oc2ccccc2)cc1	.	.	-	.	.	.	.
C[C@@H]1CN([C@@H](C)CO)C(=O)c2cccc(NS(=O)(=O)c3ccccc3)c2O[C@H]1CN(C)S(=O)(=O)c1cccs1	-	-	-	.	.	.	.
COc1cccc(C(=O)Nc2ccc3c(c2)OC[C@@H](C)N(C)C[C@H](C)[C@H](OC)CN(C)C3=O)c1	-	-	-	.	.	.	.
SMILES	T cruzi growth-1	C diff HTS	Pf Dd2 growth	T cruzi growth-2	T cruzi growth-3	3T3 cytotox	NIH3T3 tox 2
COc1ccccc1S(=O)(=O)N(C)C[C@@H]1Oc2cc(/C=C/c3ccccc3)ccc2S(=O)(=O)N([C@H](C)CO)C[C@@H]1C	127.9	-	?	100.1	103.4	-	28.8
CCS(=O)(=O)N1CCCCN2[C@H](CO)[C@H](c3ccc(-c4cccc(C#N)c4)cc3)[C@H]2C1	128	-	-	97	-	53	46
C[C@@H]1CN([C@H](C)CO)C(=O)c2cc(NS(=O)(=O)c3ccc(Cl)cc3)ccc2O[C@@H](C)CCCCO[C@H]1CN(C)Cc1ccc(C(F)(F)F)cc1	-	-	-	.	.	.	.
O=C(c1ccc(F)cc1)N1CC[C@@H]2[C@@H](CO)Nc3ccc(C#Cc4ccccc4F)cc3[C@@H]21	-	-	-	.	.	.	.
Cc1ccccc1-c1ccc2c(c1)O[C@H](CN(C)C(=O)c1ccccn1)[C@H](C)CN([C@H](C)CO)S2(=O)=O	.	-	-	.	.	.	.
COCC#Cc1ccc([C@H]2[C@@H](CO)N3CCCCN(S(=O)(=O)c4cccc(OC)c4)C[C@H]23)cc1	-	-	-	.	.	.	.
C[C@@H]1CN([C@@H](C)CO)C(=O)c2cc(NC(=O)Cc3cn(C)c4ccccc34)ccc2O[C@H]1CN(C)C(=O)Nc1cccc2ccccc12	-	.	-	.	.	.	.
Cc1ccc(S(=O)(=O)N2CC[C@@H]3[C@H]2c2cc(-c4ccc(C#N)cc4)ccc2N[C@@H]3CO)cc1	-	-	-	.	.	.	.
C/C=C/c1ccc2c(c1)[C@H]1[C@H](CCN1S(=O)(=O)c1ccccc1)[C@H](CO)N2	-	-	-	.	.	.	.
Cc1cc(C(=O)Nc2ccc3c(c2)C(=O)N(C)[C@@H]2CC[C@H](CC(=O)NCc4ccc(-c5ccccc5)cc4)O[C@H]2CO3)no1	-	-	.	.	.	.	.
CC(C)CC#Cc1cnc2c(c1)C(=O)N([C@@H](C)CO)C[C@@H](C)[C@H](CN(C)C(=O)CN1CCOCC1)O2	-	-	-	.	.	.	.
